# According to PubChem BioAssay (NCATS):
# Results filed as inconclusive are left out. Values without a mark were called inactive. Calls of active or inactive are those of the source. Calls follow the shape of the dose curve; as a rule, active = well fitted inhibition curve with a large enough effect; inconclusive = small, poorly fitted or top-dose-only effect; inactive = flat fitted curve, though single readings scatter.
# Molecular target: Glutathione peroxidase 1 (Homo sapiens) (UniProt P07203)
# Sequence (P07203 whole entry, looked up): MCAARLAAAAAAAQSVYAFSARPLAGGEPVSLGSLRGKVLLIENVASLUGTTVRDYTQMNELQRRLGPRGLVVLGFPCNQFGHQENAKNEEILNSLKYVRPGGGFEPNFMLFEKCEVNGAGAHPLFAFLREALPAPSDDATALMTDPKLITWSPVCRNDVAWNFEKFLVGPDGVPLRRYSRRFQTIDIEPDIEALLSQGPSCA
# Assay: Primary qHTS Assay for Inhibitors of Recombinant Selenoprotein Glutathione Peroxidase 1 (GPX1) (AID 1845191); also: nearly all actives have a fitted effect of over 65% in size
# Settings: recombinant GPX1, GR-coupled NADPH fluorescence, 15 min; series mostly up to 48.8 µM; activity, negative = inhibition: at the top concentration
# Method in brief: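 GR-coupled assay: compounds preincubated 30 min at room temperature with GPX1, then reaction started with CHP; final 10 nM GPX1, 1 mM GSH, 0.5 mM CHP, 0.5 mM NADPH, 100 nM GR, 0.01% BSA, pH 7.5 Tris buffer. NADPH fluorescence (340/450 nm) read at 0 and 15 min.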
# % is scaled to controls: 0 for no effect and ±100 for the full control effect.
Compound,Potency,outcome,"activity, negative = inhibition"
O=C(Nc1ccc(-c2ccnc(Nc3ccc(N4CCOCC4)cc3)n2)cc1)[C@@H]1CCCN1,inactive,,
CC[C@@]1([C@@H]2O[C@@H]([C@H]3O[C@@](O)(CO)[C@H](C)C[C@@H]3C)C[C@@H]2C)CC[C@H]([C@]2(C)CCC3(C[C@H](O)[C@@H](C)[C@@H]([C@@H](C)[C@@H](OC)[C@H](C)C(=O)O)O3)O2)O1 (stereo not given in full),inactive,,
Cc1cc2nc3c(=O)[nH]c(=O)nc-3n(C[C@H](O)[C@H](O)[C@H](O)COP(=O)(O)OP(=O)(O)OC[C@H]3O[C@@H](n4cnc5c(N)ncnc54)[C@H](O)[C@H]3O)c2cc1C,,inactive [at 27.7 µM],
CN(C)CC(=O)O,,inactive,
Cc1cc(CC(C)C[Si](C)(O[Si](C)(C)C)O[Si](C)(C)C)c(O)c(-n2nc3ccccc3n2)c1 (stereo not given),,inactive [at 15.3 µM],
CCCCCCO[C@@H](C)c1cccc(-c2csc(NC(=O)c3cc(Cl)c(/C=C(\C)C(=O)O)c(Cl)c3)n2)c1OC,,,-20.2%
C[C@H](CCC(=O)O)[C@H]1CC[C@H]2[C@@H]3CC[C@@H]4C[C@H](O)CC[C@]4(C)[C@@H]3C[C@H](O)[C@]12C,,,-27.6%
CN[C@@H]1[C@@H](O[C@H]2O[C@H](CO)[C@@H](N)[C@H](O)[C@H]2O)O[C@H]2C[C@@H](N)[C@H](O[C@H]3[C@H](O)[C@@H](O)[C@H](N)C[C@@H]3N)O[C@@H]2[C@@H]1O,,,-12.9%
CCC(=O)O[C@]1(C(=O)COC(C)=O)CC[C@H]2[C@@H]3CCC4=CC(=O)CC[C@]4(C)[C@H]3[C@@H](O)C[C@@]21C,,,2.58%
CC(C)NC(=O)C1CCC(n2c(NC(=O)c3ccc(F)cc3)nc3ccc(CN4CCC(C(C)(C)O)CC4)cc32)CC1 (stereo not given),,,-5.42% [at 27.7 µM]
